GPR151 activ – activators of human GPR151, primary screen, cell-based, PathHunter beta-arrestin, luminescence; AID 1508602, 2020; activation, % at 11.2 µM; G-protein coupled receptor 151 (Homo sapiens), Q8TDV0; actives 1% (n = 650,000); PathHunter beta-arrestin GPR151 cells; in the data active = activation above about 4.9%;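 note: 0% = median of compound wells and 100% = cells with positive control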
Target sequence (Q8TDV0 whole entry, looked up): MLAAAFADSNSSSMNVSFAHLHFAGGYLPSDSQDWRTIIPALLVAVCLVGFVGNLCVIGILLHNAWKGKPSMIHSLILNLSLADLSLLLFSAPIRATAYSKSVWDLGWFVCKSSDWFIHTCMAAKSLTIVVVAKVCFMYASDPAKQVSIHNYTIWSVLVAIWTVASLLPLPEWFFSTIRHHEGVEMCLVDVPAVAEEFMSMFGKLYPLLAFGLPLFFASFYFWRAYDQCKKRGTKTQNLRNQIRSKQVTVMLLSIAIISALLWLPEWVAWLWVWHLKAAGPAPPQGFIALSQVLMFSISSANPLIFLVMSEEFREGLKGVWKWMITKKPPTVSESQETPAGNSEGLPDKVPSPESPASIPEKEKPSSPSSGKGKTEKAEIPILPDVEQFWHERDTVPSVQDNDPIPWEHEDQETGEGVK
MITF primary – MITF inhibitors, primary screen, biochemical, AlphaScreen, human; AlphaScreen MITF homodimerization, bead proximity signal; inhibition, % at 2.6 µM; actives 0.91% (n = 650,000); in the data active = inhibition above about 50%;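 note: 0% = vehicle wells with protein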
TEAD-YAP block – TEAD-YAP interaction inhibition, primary screen, TEAD-YAP interaction inhibitor project, luminescence, HEK-TIYL cells | inhibition, % at 9.12 µM | TEAD-Gal4/YAP UAS-luciferase luminescence | actives 1.4% (n = 640,000) | AID 1259422, 2018; in the data active = inhibition above about 32%;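 note: 0% = median of test compound wells and 100% = reference inhibitor wells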
FBW7 act – FBW7 E3 ligase activators, primary screen, biochemical, AlphaScreen, human; F-box/WD repeat-containing protein 7 (Homo sapiens), Q969H0; AlphaScreen FBW7–phospho-cyclin E peptide binding, activator screen; normalized activity (activation), % at 26.1 µM; actives 0.13% (n = 650,000); AID 1259310, 2017; in the data active = normalized activity above about 1.9%;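 note: purified mutant Fbw7 with reduced substrate affinity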
* marks the source's active call; other numbers are inactive results; . = no result shown. Most compounds without a hit are left out; they make up all but 3.4% or so of the library.

SMILES	GPR151 activ	MITF primary	TEAD-YAP block	FBW7 act
COc1cc(/C=C2/C(=O)N(C)c3ccccc32)cc(OC)c1O	0	19	41*	0
O=C(O)/C=C/c1ccc2ccccc2n1	0	-11	-12	0
c1ccc(-c2ccccc2OCCOCCN2CCCC2)cc1	0	21	-1	0
CC1(C)N=C(N)N=C(N)N1c1ccc(Oc2ccc(Cl)cc2)c(Cl)c1	-1	7	37*	0
COc1ccc(-n2ncc3c(Nc4cccc(OC)c4)ncnc32)cc1	1	4	46*	0
C/C(=N\Nc1nc2ccccc2s1)c1ccc(F)cc1	1	2	34*	0
O=C(CSc1nc2cc(C(=O)NCC3CCCO3)ccc2c(=O)n1Cc1ccco1)NC1CCCC1 (configuration not stated)	-1	-3	11	0
CCOC(=O)c1ccc2c(c1)C1C=CCC1C(c1ccc(C(=O)O)cc1)N2 (configuration not stated)	0	68*	7	-2
COc1ccc(N(C)C2=NS(=O)(=O)c3ccccc32)cc1	0	4	45*	0
c1cc(-c2cncc(N3CCOCC3)c2)nc(Nc2ccc(OCCN3CCOCC3)cc2)n1	-1	16	78*	0
CNC(=O)/C(C#N)=C/c1c(Oc2cc(C)cc(C)c2)nc2ccccn2c1=O	-6	18	32*	0
Cc1cc(C)c[n+](C(C)C(=O)c2ccc(-c3ccccc3)cc2)c1 (configuration not stated)	1	4	72*	0
N/C(=N\OC(=O)c1ccc2ccccc2c1)c1cccc([N+](=O)[O-])c1	0	-5	0	0
C=CCN1C(=O)/C(=C/c2ccco2)S/C1=N/S(=O)(=O)c1cccs1	2	1	-17	0
O=C(Nc1cccc2ccc(-n3cccc3)nc12)c1ccco1	-1	-4	-5	0
CC(C)CC1(C)NC(=S)N(c2ccccc2)N1 (configuration not stated)	-1	-7	-16	0
CCOCCCNC(=O)C1CC(C(c2ccccc2)c2ccccc2)=NO1 (configuration not stated)	2	-9	-8	0
CCOc1ccc(C(=O)NC(=S)Nc2ccccn2)cc1	-8	13	86*	1
CC1=C(C(=O)OCCc2ccccc2)C(c2cccc(Cl)c2)NC(=O)N1 (configuration not stated)	1	-3	6	0
O=C(Oc1c(Br)cc(Cl)c2cccnc12)N1CCCCC1	0	-12	-11	0
N#CCCNc1cc(-c2ccc(F)cc2)nc(-c2cccnc2)n1	-2	1	5	0
COc1cc(/C=N/NC(N)=S)ccc1OCC(=O)N1CCCCC1	-1	1	5	0
O=[N+]([O-])c1ccccc1CN1CCN(c2ncccn2)CC1	1	25	3	0
O=C(/C=C/Nc1ccc(Br)cc1)c1cccs1	-2	-4	41*	0
Cc1ccc2nc(NC(=O)CSCC(=O)OCC(=O)c3ccccc3)sc2c1	-1	2	68*	0
SMILES	GPR151 activ	MITF primary	TEAD-YAP block	FBW7 act
CCc1nn(CC(=O)C(C)(C)C)c(=O)c2cc3ccsc3n12	-1	-4	2	17*
CC(C)CCN1C(=O)c2ccc(C(=O)OCC(=O)NC(=O)NC3CCCCC3)cc2C1=O	0	21	-4	0
Cc1cc(NS(=O)(=O)c2ccc(NC(=O)CC34CC5CC(CC(C5)C3)C4)cc2)no1	0	1	3	0
CCOC(=O)C1CCCn2c1nc1cc(-c3ccc(OC)cc3)sc1c2=O (configuration not stated)	-6	16	52*	1
O=S(=O)(c1ccccc1)N1CCC(O)(CSc2ccc(Cl)cc2)CC1	0	5	39*	0
COCc1cc(CN2CCC(C)CC2)c(O)c2ncccc12	0	104*	65*	-1
CCN1CCN(Cc2ccc(OC)c(OCc3ccccc3)c2)CC1	-1	13	0	0
CCN1/C(=C/c2sc3ccccc3[n+]2CCO)Sc2ccccc21	2	21	38*	1
N#Cc1ccc(Nc2nccc(-c3cncc(N4CCOCC4)c3)n2)cc1	4	2	3	0
O=C(N/N=C/c1c[nH]c2ccccc12)c1ccncc1	2	14	5	0
OCCNc1nc(Nc2ccccn2)nc2c1ncn2-c1ccsc1	1	-5	69*	0
Cc1ccc2occ(CN3CCN(c4ccccc4)CC3)c(=O)c2c1	3	23	-3	0
CC(C)n1cnc2c(NCCc3ccc(O)cc3)nc(-c3ccc(C(N)=O)cc3)nc21	-1	15	52*	0
Cc1ccc2nc(C)c(C(=O)NCC(F)(F)F)n2c1	0	18	0	1.9*
CC(=O)c1cccc(-c2nc(NCCO)c3ncn(C(C)C)c3n2)c1	2	16	55*	0
COc1ccc(CCNC(=O)c2csc(-c3cccs3)n2)cc1	0	18	-3	1
O=C(CSc1nnc(-c2cccnc2)n1-c1ccccc1Cl)Nc1nccs1	-1	5	39*	0
CCOC(=O)C1=C(c2ccccc2)N=c2s/c(=C/c3cc4c(cc3Cl)OCO4)c(=O)n2C1c1cccc(OC)c1 (configuration not stated)	1	-2	-1	1
CC(=O)Nc1cccc(Oc2ccc3c(c2)C(=O)N(c2cccc(Cl)c2)C3=O)c1	-6	-7	80*	0
COc1ccc(/C=C/C(=O)Nc2ccccn2)cc1	-10	6	47*	0
CCN(CC)C(=O)C1CCCN(Cc2cccc([N+](=O)[O-])c2)C1 (configuration not stated)	3	40	5	0
CC(C)(C)C(=O)N1CCN(c2ccc([N+](=O)[O-])c(NCc3cccnc3)c2)CC1	-1	11	4	0
CCOC(=O)c1sc2nc(SCC(=O)NCCc3ccccc3)n(CCC3=CCCCC3)c(=O)c2c1C	1	15	6	0
CN(C)C(=O)CCSC(SCCC(=O)O)c1cccc(/C=C/c2ccc3ccc(Cl)cc3n2)c1 (configuration not stated)	-2	4	.	.
CCc1ccc(/C=N/NC(=O)c2ccoc2C)cc1	-9	8	23	0
SMILES	GPR151 activ	MITF primary	TEAD-YAP block	FBW7 act
Cc1csc(NC2OC(=O)c3ccccc32)n1 (configuration not stated)	0	17	-6	0
O=[N+]([O-])c1ccccc1NC(=S)N/N=C/c1ccc(O)c(O)c1O	1	57*	49*	-1
CCOC(=O)c1ccc(Nc2cc(OC)c([N+](=O)[O-])nc2[N+](=O)[O-])cc1	-1	25	67*	1
CCCC(=O)Nc1ccc(C(=O)N/N=C/c2cc([N+](=O)[O-])ccc2O)cc1	0	4	-4	0
O=C(COC(=O)c1c2c(nc3ccccc13)CCC2)NC(=O)Nc1ccc2c(c1)OCCO2	1	13	-13	0
COc1ccc(CCNc2cc(C)nc(Nc3ccncc3)n2)cc1	1	-4	-4	0
Cc1cc(C(=O)N2CCN(Cc3ccccc3)CC2)on1	0	16	-3	1.9*
